Experimental findings from PubChem BioAssay (NCI) are described below.

Compounds without any hit were thinned out: in the full panel of roughly 83,000, 20% have a hit.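 Single-dose data. Exposure time 48 hours. Values below 10 considered active.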 A number with no mark means an inactive call. Activity calls are given as the source filed them.

The test system of the test is HL-60(TB) leukemia. Description: NCI-60 one-dose screen, 48 h (100 = growth as untreated, 0 = no growth, -100 = all killed). As to conditions: 10 µM unless noted.
For `COc1ccc(C2=Nn3c(nnc3-n3nc(C)cc3C)SC2)cc1`, the growth is -29% (active). The same measure for `CNC=O`: 89.6%. The same measure for `C=C(C)[C@@H]1CC[C@]2(C(=O)NCCNCCNCCN)CC[C@]3(C)[C@H](CC[C@@H]4[C@@]5(C)CC[C@H](O)C(C)(C)[C@@H]5CC[C@]43C)[C@@H]12`: -24% [100 µM] (active); for `FC(F)(F)c1ccc2c(c1)n1cnnc1c1nncn21`: 104%. The same measure for `c1cc(OCCN2CCCC2)ccc1CNc1ccc2nc(CCC3CCCCC3)[nH]c2c1`: -4.69% (active); for `Nc1cccc2c1CN(C1CCC(=O)NC1=O)C2=O` (stereo not given): 105%; for `CC1C(=O)c2ccccc2CC1C(=O)O` (stereo not given): 99.7%. Take `CCCCC(=O)N/N=C/c1cc(I)cc(I)c1O`: the growth was 4.46% (active).

Regarding `Nc1nc(N=Nc2ccc(O)cc2)cc(=O)[nH]1`, the growth is 95.6%. Turning to `COC(=O)c1c2c(c(C)[n+]([O-])c1C)C(=O)C(NCc1ccc(F)c(F)c1)=CC2=O`, the growth is -23.6% (active).

Regarding `O=S(=O)(Nc1ccc2ccccc2c1)N1CCCCC1`, the growth is 85.1%. The same measure for `O=C(Nc1cccc(-n2cc(-c3ccncc3)c(-c3ccc(Cl)c(O)c3)n2)c1)Nc1ccc(Cl)c(C(F)(F)F)c1`: -11.2% (active); for `COc1ccc(-c2oc(=O)ccc2-c2cc(OC)c(OC)c(OC)c2)cc1F`: 44.6%. The same measure for `O=C1CSC(c2ccccc2O)N1c1nnc(Cn2ccnc2)o1` (stereo not given): 24.9%. As to `C#Cc1cccc(NC(=O)C2CCCN(C(=O)CCl)C2)c1` (stereo not given), the growth was 34% [8.25 µM]. The same measure for `NC(C(=O)O)C(O)c1ccco1` (stereo not given): 116%; for `Cc1ccc(C(=O)Nc2ccc(CN3CCN(C)CC3)c(C(F)(F)F)c2)cc1C#Cc1cnc2cccnn12`: -71.9% (active); for `COc1cc(/C=C/c2cc(/C=C/c3ccc(O)c(OC)c3)n(C(=O)Nc3ccc(F)c(Cl)c3)n2)ccc1O`: -28.9% (active). On to `O=C1OCC2=C1C(c1cccc(F)c1)c1cc3c(cc1N2CCO)OCO3` (stereo not given), for which the growth is -28.9% (active). For the compound `COc1cc(-c2csc(NC(=O)c3cc(C(F)(F)F)cc(C(F)(F)F)c3)n2)cc(OC)c1OC`, the growth was 29.6%. The same measure for `CCCOc1ccc(-c2nc(-c3ccc(N)cc3)cs2)cc1`: 56.7%; for `OCC1OC(n2cnc3c(N/N=C\c4ccccn4)ncnc32)C(O)C1O` (stereo not given): 6.17% (active); for `CC[C@@]1(OC(=O)CN(C)C)C(=O)OCc2c1cc1n(c2=O)Cc2cc3c(N)cccc3nc2-1`: -2.25% (active). The same measure for `O=C1CCN2C(=O)Nc3ccccc3C2C1` (stereo not given): 94.5%; for `O=c1ccn(C2CC(O)C(O)C(CO)O2)c(=O)[nH]1` (stereo not given): 90.4%.
